# Measurements taken from PubChem BioAssay.
# Active and inactive are the calls of the source.
# Key:
# [1] = system: XIP peptide (Xip251-270) binding; experiment: small-molecule binders of XIP peptide, primary screen, biochemical, small-molecule microarray, fluorescence 635/667 nm, 0.1 µg/mL protein (AID 1182); details: fluorescent protein binding, 635 nm, higher = more signal, called active from +8 up or from −8 down
# XIP peptide (Xip251-270) = experiment: small-molecule binders of XIP peptide, primary screen, biochemical, small-molecule microarray, fluorescence 635/667 nm, 0.5 µg/mL protein (AID 1183); details: small-molecule microarray binding, fluorescence 635 nm; higher = more signal
# [2] = Plasmodium falciparum growth inhibition, primary screen, strain 3D7, DAPI fluorescence, 100 nL (AID 1184);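 further: parasites grown inside human red blood cells in medium with human serum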; details: P. falciparum 3D7 growth, 3 d, higher = more signal
# [3] = target: Homeobox protein Hox-A13 (Mus musculus) (UniProt Q62424); experiment: inhibitors of HoxA13-DNA binding, primary screen, biochemical, fluorescence polarization, labeled oligonucleotide (AID 1185); details: 15 min, higher = more signal, called active from +8 up or from −8 down
# Homeobox protein Hox-A13 (Mus musculus), sequence (Q62424 whole entry, looked up): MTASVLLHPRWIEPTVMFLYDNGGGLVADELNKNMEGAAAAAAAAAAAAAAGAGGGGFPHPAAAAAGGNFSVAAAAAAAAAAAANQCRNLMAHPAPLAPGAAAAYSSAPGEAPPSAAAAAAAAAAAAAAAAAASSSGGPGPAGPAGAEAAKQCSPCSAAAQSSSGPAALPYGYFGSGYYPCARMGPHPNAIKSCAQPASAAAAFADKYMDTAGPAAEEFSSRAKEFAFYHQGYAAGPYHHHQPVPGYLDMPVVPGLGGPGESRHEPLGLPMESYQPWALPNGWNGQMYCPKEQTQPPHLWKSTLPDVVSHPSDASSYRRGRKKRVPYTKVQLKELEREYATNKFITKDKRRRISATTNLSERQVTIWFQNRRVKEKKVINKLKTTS
SMILES,composite z-score [1],composite z-score (XIP peptide (Xip251-270)),z-score [2],z-score [3]
COC(=O)[C@@H]1CC[C@H](C)[C@@H](c2ccc(C)cc2)N1C(=O)c1ccc(C=NO[C@@H]2O[C@H](COC(C)=O)[C@@H](OC(C)=O)[C@H](OC(C)=O)[C@H]2OC(C)=O)cc1,-0.279 (inactive),0.649,-1.4,0.102 (inactive)
Cc1ccc(S(=O)(=O)n2c3ccccc3c3nnc(C(=O)c4ccccc4)nc32)cc1,0.912 (inactive),0.249,0.892,-3.73 (inactive)
O=C(NN=C1C[C@@H](O)[C@@H](O)[C@@H]2[C@@H]3C(=O)N(Cc4ccccc4)C(=O)[C@@H]3CC[C@@H]12)OCc1ccccc1,-0.0255 (inactive),-0.36,0.915,0.236 (inactive)
C=CC1=C[C@H](O)[C@@H]2O[C@@H]2C12OCCCO2,-0.49 (inactive),0.343,-0.706,-1.87 (inactive)
C#CCCCON=C1[C@H]2CCn3c(=O)n(C)c(=O)n3[C@H]2[C@H](O)[C@@H]2O[C@H]12,-0.158 (inactive),0.442,0.275,0.292 (inactive)
CCCNC(=O)OC[C@H]1O[C@H](c2ccccc2)C=C[C@@H]1Oc1ccc(OC)cc1,-0.174 (inactive),0.631,0.284,-1.63 (inactive)
Cc1ccc(S(=O)(=O)OC[C@H]2CN3[C@H](c4ccc(Br)cc4)[C@@H](C)CC[C@H]3C(=O)O2)cc1,0.225 (inactive),0.564,0.565,-5.13 (inactive)
CC(C)=CCCC(C)=CCON=C1C[C@@H](O)[C@@H](O)[C@@H]2[C@@H]3C(=O)N(C(C)(C)C)C(=O)[C@@H]3CC[C@@H]12,-0.119 (inactive),0.233,-1.34,-1.09 (inactive)
